From PubChem
Sampled rows, rich in hits. Any-hit rate of the full collection: about 2.4%.
Pol eta inh = DNA polymerase eta (human) inhibition; Q9Y253; recombinant Pol eta, fluorescent DNA replication assay; Potency, µM (highest dose often 114 µM), for the others: at the highest dose activity change, negative = inhibition, actives largely listed as inhibitors; actives 1.2% (n = 390,000); also: potency is read from the fitted curve at half-maximal effect; % is scaled to controls: 0 for no effect and ±100 for the full control effect
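Pol eta at 10 nM preincubated with compounds 15 min at room temperature; reaction started with fluorescent substrate (50 nM final) and read kinetically at 0 and 10 min.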
Pol beta inh-1 = blocks human DNA polymerase beta activity | Pol beta primer extension/strand displacement, fluorescence kinetic | actives 1.3% (n = 340,000) | AID 485314 | Potency, µM (highest dose often 114 µM), for the others: top-dose activity change, negative = inhibition, actives largely listed as inhibitors; also: potency is read from the fitted curve at half-maximal effect; % is scaled to controls: 0 for no effect and ±100 for the full control effect
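Curves were derived by four-parameter Hill fits of normalized qHTS data. The kinetic fluorescent primer-extension read was taken at 0 and 10 min after 50 nM substrate, following a 15 min room-temperature preincubation of 10 nM enzyme with compounds.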
FEN1 inh = blocks human flap endonuclease 1; P39748; Recombinant FEN1 flap cleavage, fluorescence, 15 min; Potency, µM (top dose mostly 114 µM), for the others: at the top dose activity change, negative = inhibition, hits mostly inhibitors; actives 0.35% (n = 390,000); AID 588795; also: potency is read from the fitted curve at half-maximal effect; % is scaled to controls: 0 for no effect and ±100 for the full control effect; nearly all actives have a fitted effect of over 65% in size
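Potency values derive from four-parameter Hill fits of normalized qHTS data. The reaction used 10 nM FEN1 preincubated 15 min at room temperature with compound, then 50 nM DNA substrate, read at 0 and 15 min.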
WRN helicase inh = blocks human WRN helicase. Q14191. WRN helicase unwinding, fluorescent forked duplex, kinetic. Potency, µM (titrated, usually from 114 µM), inactives show top-dose activity change, negative = inhibition, actives largely listed as inhibitors. actives 0.46% (n = 360,000). AID 651768; also: potency is read from the fitted curve at half-maximal effect; % is scaled to controls: 0 for no effect and ±100 for the full control effect; nearly all actives have a fitted effect of over 55% in size
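Enzyme (20 nM final) and test compound sit together 15 min at room temperature before substrate addition. Substrate is a single-forked duplex oligonucleotide (100 nM) labelled with fluorophore and quencher, with 2 mM ATP; helicase unwinding raises red fluorescence, read kinetically.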
Pol kappa inh = DNA polymerase kappa (human) inhibition | Q9UBT6 | purified Pol kappa, fluorescent DNA synthesis assay, 10 min | Potency, µM (titrated, usually from 107 µM), without a hit: top-dose activity, negative = inhibition, usual class: inhibitors | actives 0.53% (n = 400,000) | AID 588579; also: potency is read from the fitted curve at half-maximal effect; % is scaled to controls: 0 for no effect and ±100 for the full control effect
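Inhibition of 10 nM Pol kappa is measured by a fluorescent read-out at 0 and 10 min following addition of 50 nM substrate (final), with a 15-min room-temperature compound preincubation.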
POLI inh = blocks human DNA polymerase iota activity. Potency, µM (top dose mostly 115 µM), without a hit: at the highest dose activity, negative = inhibition, actives largely listed as inhibitors. Pol iota fluorescent replication assay, 10 min. AID 588590. actives 1% (n = 390,000); also: potency is read from the fitted curve at half-maximal effect
Target sequence (Q9UNA4 whole entry, looked up): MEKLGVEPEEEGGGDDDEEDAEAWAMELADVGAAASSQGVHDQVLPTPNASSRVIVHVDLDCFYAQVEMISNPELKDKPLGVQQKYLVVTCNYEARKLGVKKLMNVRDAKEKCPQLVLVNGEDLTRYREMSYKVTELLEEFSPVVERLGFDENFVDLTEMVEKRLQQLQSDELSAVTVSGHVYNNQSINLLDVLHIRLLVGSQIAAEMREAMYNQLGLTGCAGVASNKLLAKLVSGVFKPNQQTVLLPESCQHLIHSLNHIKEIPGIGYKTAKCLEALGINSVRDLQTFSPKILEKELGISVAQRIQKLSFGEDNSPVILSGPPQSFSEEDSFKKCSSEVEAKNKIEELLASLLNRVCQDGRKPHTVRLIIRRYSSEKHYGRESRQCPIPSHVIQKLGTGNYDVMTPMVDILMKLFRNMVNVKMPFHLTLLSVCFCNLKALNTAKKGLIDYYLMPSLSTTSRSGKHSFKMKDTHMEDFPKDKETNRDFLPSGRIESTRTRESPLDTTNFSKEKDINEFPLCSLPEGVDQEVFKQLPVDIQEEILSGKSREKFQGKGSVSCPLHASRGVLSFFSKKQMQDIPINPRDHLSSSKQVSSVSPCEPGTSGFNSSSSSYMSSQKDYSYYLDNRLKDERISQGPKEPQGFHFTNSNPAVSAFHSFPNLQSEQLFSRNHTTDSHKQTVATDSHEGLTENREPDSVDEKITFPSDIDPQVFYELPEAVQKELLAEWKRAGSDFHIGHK
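Pol iota at 10 nM preincubated 15 min with compounds at room temperature; reaction started with fluorescent substrate, 50 nM final. Fluorescence read kinetically at 0 and 10 min; buffer-only wells as negative control.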
Pol beta inh-2 = Human Pol beta inhibitor hit validation | Potency, µM, hits mostly inhibitors | shares compounds with Pol beta inh-1 | actives 87% (n = 250) | Pol beta primer extension/strand displacement, fluorescence kinetic; calls by dose curve; also: potency is read from the fitted curve at half-maximal effect
Klenow counter = Klenow polymerase inhibition, pol beta selectivity check; shares compounds with Pol beta inh-1; Klenow exo- polymerase counter-screen, fluorescent DNA substrate; activity change, negative = inhibition, % at 57.1 µM; 250 tested, under 10 active; AID 540300
HIV RT inh = counter-screen for DNA polymerase beta inhibitors: HIV-1 RT inhibition; shares compounds with Pol beta inh-1; HIV-1 RT polymerase activity, counter-screen; activity % (negative = inhibition, positive = activation), % at 57.1 µM; 250 tested, under 10 active
The depositor's hits bear a star; ? = inconclusive; . = no result given; [ ] = dose if it differs, or a comment. Unless noted, calls follow the shape of the dose curve; as a rule, active = well fitted curve in the direction sought with a large enough effect; inconclusive = small, poorly fitted or top-dose-only effect, or another doubt; inactive = no such curve, though single readings can be large; an effect the other way counts as inactive or inconclusive.

SMILES	Pol eta inh	Pol beta inh-1	FEN1 inh	WRN helicase inh	Pol kappa inh	POLI inh	others
Cc1ccc(S(=O)(=O)c2nnn3c2nc(NC2CCN(Cc4ccccc4)CC2)c2ccccc23)cc1C	-19%	1%	-3%	-7%	?	45µM*
COc1ccc(NC(=O)c2ccc3c(=O)n4nc(Nc5cc(C)ccc5C)sc4nc3c2)cc1	9%	-7%	3%	.	6%	9%
N#CC(C#N)=C1C=CC=CN1/C(=C\c1ccco1)C(=O)c1ccccc1	-18%	29%	4%	18µM*	-5%	-15%
CCc1nc2ccc(C(=O)NCc3ccc(N(C)C)cc3)cc2nc1CC	-4%	14%	20%	.	-4%[60.1 µM]	20%
C=C1c2cccc(O)c2C(=O)C2C(=O)[C@]3(O)C(=O)C(C(N)=O)C(=O)[C@@H](N(C)C)[C@@H]3[C@@H](O)[C@H]12 (stereo partly specified)	?	.	14µM*	?	?	1.3µM*
CN(C)CCCN=c1cc(-c2ccccc2)oc2ccc(Cl)cc12	-4%	-6%	?	-6%	-15%	-7%
Cc1cc(C)nc(N/N=C/c2ccccc2OCC(=O)O)n1	28µM*	-7%	-6%	-3%[11.6 µM]	-10%	10%
CCOC(=O)c1ccc(NC(=O)Cc2ccc(-n3c(CC)nc4cccnc43)cc2)cc1	9%	16%	-19%	.	5%	15%
CCOC(=O)Cc1csc(NC(=O)Cc2cccs2)n1	18µM*	14µM*	-12%	-17%[57.1 µM]	?	?	Pol beta inh-2=?;Klenow counter=-5;HIV RT inh=15
CSc1ccc(/C=N/NC(=O)CN2CCN(Cc3ccccc3Cl)CC2)cc1	-10%	0.2µM*	-11%	-2%	-6%	8%
Cc1nc2cnc(Nc3ccccc3)nc2n(CCc2ccccc2)c1=O	.	.	.	.	8%[60.1 µM]	.
O=C(Cn1c(=O)n(Cc2ccco2)c(=O)c2c3c(sc21)CCCCC3)c1ccccc1	?	10µM*	5%	?	-36%	?
Cc1ccc(-c2cc(C(=O)N/N=C/c3c[nH]c4ccccc34)n[nH]2)o1	-15%	28µM*	-7%	-15%	?	?
COC(=O)c1sccc1-c1ccc(C(=O)Nc2cccc(Cl)c2)o1	?	14µM*	?	?	-29%	?	Pol beta inh-2=18*;Klenow counter=0;HIV RT inh=31
Cc1cc(=O)oc2cc(OCc3ccc(C(=O)N4CCN(c5ccc([N+](=O)[O-])cc5)CC4)cc3)ccc12	15%	14%	17%	-8%	-6%[60.1 µM]	-13%
COc1ccc2cc3cc(C(=O)Nc4ccc5c(c4)OCCO5)oc3nc2c1	11µM*	13µM*	-12%	-32%[57.1 µM]	-13%	?	Pol beta inh-2=?;Klenow counter=8;HIV RT inh=27
CCc1ccc(OCCn2c(CCNC(=O)C3CCCCC3)nc3ccccc32)cc1	.	.	8%	.	-1%	41%
NCCCCC(NC(CCc1ccccc1)C(=O)O)C(=O)N1CCCC1C(=O)O (stereo unspecified)	.	.	.	.	-1%[60.1 µM]	.
Cc1cccc(C)c1NC(=O)Cn1cc(C(=O)c2ccco2)c2ccccc21	?	50µM*	-14%	.	-22%	79µM*
COc1ccc2c(CC(=O)Nc3ccccc3OC)coc2c1	-14%	2%	-5%	-4%	2%	12%
CCn1c(SCC(=O)Nc2ccc(OC)c(OC)c2)nc2c(c1=O)SCC2	-2%	2%	5%	-22%	-3%	7%
Nc1c(C(=O)NCC2CCCO2)sc2nc3c(c(-c4ccco4)c12)CC/C3=C\c1ccco1 (stereo unspecified)	0.71µM*	2.8µM*	3.2µM*	2.8µM*	0.71µM*	0.79µM*	Pol beta inh-2=11*;Klenow counter=-7;HIV RT inh=-5
CCNC(=O)CSc1ncnc2sccc12	22µM*	?	4%	-32%	-17%	?
NC1=NC(=O)/C(=C/c2cccs2)S1	-4%	-23%	3%	-11%	-2%	6%
Cn1cccc1-c1nc2ccc(NC(=O)c3ccco3)cc2[nH]1	-2%	-19%	-13%	-12%	-11%	-2%
SMILES	Pol eta inh	Pol beta inh-1	FEN1 inh	WRN helicase inh	Pol kappa inh	POLI inh	others
COc1ccc(-c2nn(C)c3sc(C(=O)NCc4ccco4)cc23)cc1OC	?	13µM*	16%	-17%	-15%	?	Pol beta inh-2=14*;Klenow counter=-5;HIV RT inh=26
CCn1cc(C(=O)NCCN(CC(C)C)CC(C)C)c(=O)c2cc(S(=O)(=O)N(C)C3CCCCC3)ccc21	-36%	-19%	-6%	.	1%	4%
CCc1ccc(OCc2nc(-c3ccc(-n4cccc4)cc3)no2)cc1	.	22%	-2%	.	7%	-5%
CC(C)C[C@H](NC(=O)[C@@H]1CCCN1C(=O)[C@H](Cc1ccccc1)NC(=O)[C@H](C)NC(=O)[C@H](CCC(=O)O)NC(=O)[C@H](C)NC(=O)[C@H](CO)NC(=O)[C@H](CCC(=O)O)NC(=O)[C@H](CC(=O)O)NC(=O)[C@H](CCC(=O)O)NC(=O)[C@H](C)NC(=O)CNC(=O)[C@H](CC(N)=O)NC(=O)[C@@H]1CCCN1C(=O)[C@H](Cc1ccc(O)cc1)NC(=O)[C@@H](NC(=O)[C@H](CCCCN)NC(=O)[C@@H](NC(=O)[C@@H]1CCCN1C(=O)[C@@H](N)CCCNC(=N)N)C(C)C)C(C)C)C(=O)N[C@@H](CCC(=O)O)C(=O)N[C@@H](Cc1ccccc1)C(=O)O	.	.	.	.	-6%[12 µM]	.
CCOC(=O)c1cc2c(=O)n3ccccc3nc2n(Cc2ccco2)c1=NC(=O)c1ccccc1Br	?	?	?	.	89µM*	14µM*
COc1ccc(C(=O)c2sc(Nc3ccccc3)nc2N)cc1OC	-8%	1%	-13%	-8%	-9%	?
